Experimental data taken from PubChem BioAssay (NCI).
Compounds without any hit were thinned out: in the full panel of roughly 83,000, 20% have a hit.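 48-hour exposure, single concentration, 96-well plates; percent growth endpoint where 0 means no net growth. Active: below 10.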 The source made the active and inactive calls.

Assays:
Experiment in all cases: NCI-60 one-dose screen, 48 h (100 = growth as untreated, 0 = no growth, -100 = all killed)
Details in all cases: 10 µM unless noted
RPMI-8226 leukemia = tested on: RPMI-8226 leukemia
OVCAR-8 ovarian = tested on: OVCAR-8 ovarian
OVCAR-5 ovarian = tested on: OVCAR-5 ovarian
OVCAR-4 ovarian = tested on: OVCAR-4 ovarian
SK-OV-3 ovarian = tested on: SK-OV-3 ovarian
IGROV1 ovarian = tested on: IGROV1 ovarian
OVCAR-3 ovarian = tested on: OVCAR-3 ovarian
HS 578T breast = tested on: HS 578T breast
NCI/ADR-RES ovarian = tested on: NCI/ADR-RES ovarian
T-47D breast = tested on: T-47D breast
SW-620 colon = tested on: SW-620 colon
MCF7 breast = tested on: MCF7 breast
HCT-116 colon = tested on: HCT-116 colon
HCC-2998 colon = tested on: HCC-2998 colon
KM12 colon = tested on: KM12 colon
MDA-MB-468 breast = tested on: MDA-MB-468 breast
MDA-MB-435 melanoma = tested on: MDA-MB-435 melanoma

Measured: growth

CN1CCN(c2ccc(C(=O)/C=C/c3cc(C(F)(F)F)cc(C(F)(F)F)c3)cc2)CC1
active: RPMI-8226 leukemia -19.4% | OVCAR-8 ovarian -93.4% | OVCAR-5 ovarian -95.8% | OVCAR-4 ovarian -23.8% | SK-OV-3 ovarian -89.5% | IGROV1 ovarian -36.6% | OVCAR-3 ovarian -54.4% | NCI/ADR-RES ovarian -39.3% | T-47D breast -68.7% | SW-620 colon -44.8% | MCF7 breast -82.3% | HCT-116 colon -87.4% | HCC-2998 colon -91% | KM12 colon -56.8% | MDA-MB-468 breast -69.3%
inactive: HS 578T breast 26.9%

COc1cc(OC)cc(-c2cc3ccc(N(C)C)cc3c(=O)[nH]2)c1
active: OVCAR-8 ovarian 5.26% | OVCAR-3 ovarian 4% | NCI/ADR-RES ovarian 0.753% | MDA-MB-435 melanoma 5.03% | HCT-116 colon 8.72%
inactive: OVCAR-5 ovarian 45.5% | OVCAR-4 ovarian 72.6% | SK-OV-3 ovarian 40.2% | IGROV1 ovarian 29.3% | HS 578T breast 47.3% | T-47D breast 82% | MCF7 breast 22.5% | HCC-2998 colon 40.7% | KM12 colon 16.7% | MDA-MB-468 breast 40.2%

CN1CCN(c2ccc3c(c2)nc(NNC(=O)c2cnccn2)c2cccn23)CC1
active: RPMI-8226 leukemia 5.23% | OVCAR-8 ovarian -79.4% | OVCAR-5 ovarian -25% | OVCAR-4 ovarian -37.6% | SK-OV-3 ovarian -51.3% | OVCAR-3 ovarian -19.7% | NCI/ADR-RES ovarian -10% | T-47D breast -55.6% | MDA-MB-435 melanoma 5.71% | SW-620 colon 9.85% | MCF7 breast -39.1% | HCT-116 colon -52.1% | HCC-2998 colon -44.5% | KM12 colon 1.89% | MDA-MB-468 breast -42.2%
inactive: IGROV1 ovarian 12.4% | HS 578T breast 34.1%

COc1ccc(C(=O)/C=C/c2cccnc2)cc1S(N)(=O)=O
active: RPMI-8226 leukemia -7.06% | MCF7 breast 7.45% | HCT-116 colon -18.1% | KM12 colon 1.84%
inactive: OVCAR-8 ovarian 17.6% | OVCAR-5 ovarian 77.2% | OVCAR-4 ovarian 91.7% | SK-OV-3 ovarian 88.1% | IGROV1 ovarian 59.5% | OVCAR-3 ovarian 17% | HS 578T breast 89.9% | NCI/ADR-RES ovarian 69.1% | T-47D breast 16.9% | SW-620 colon 13.2% | HCC-2998 colon 77.3% | MDA-MB-468 breast 20.5%

COc1ccc(C(=O)/C=C/c2ccccc2Cl)cc1S(N)(=O)=O
inactive: RPMI-8226 leukemia 120% | OVCAR-8 ovarian 110% | OVCAR-5 ovarian 99.3% | OVCAR-4 ovarian 118% | SK-OV-3 ovarian 110% | IGROV1 ovarian 101% | OVCAR-3 ovarian 90.7% | HS 578T breast 107% | NCI/ADR-RES ovarian 104% | T-47D breast 106% | MDA-MB-435 melanoma 117% | SW-620 colon 107% | MCF7 breast 96.2% | HCT-116 colon 106% | HCC-2998 colon 114% | KM12 colon 111% | MDA-MB-468 breast 109%

Cc1cnc(C(=O)NNc2nc3cc(F)ccc3n3c(C(=O)N4CC5CC(C4)N5)ccc23)cn1
inactive: RPMI-8226 leukemia 48.1% | OVCAR-8 ovarian 20.2% | OVCAR-5 ovarian 48.7% | OVCAR-4 ovarian 38.4% | SK-OV-3 ovarian 25.8% | IGROV1 ovarian 39.9% | OVCAR-3 ovarian 50.1% | HS 578T breast 62.9% | NCI/ADR-RES ovarian 67% | T-47D breast 32.1% | MDA-MB-435 melanoma 45.4% | SW-620 colon 32% | MCF7 breast 18.7% | HCT-116 colon 17.5% | HCC-2998 colon 58.7% | KM12 colon 39.8% | MDA-MB-468 breast 13.8%

CN1CCN(Cc2ccc(C(=O)Nc3cccc(C#Cc4cccc5[nH]nc(N)c45)c3)cc2C(F)(F)F)CC1
active: OVCAR-8 ovarian -98.1% | OVCAR-5 ovarian -94.8% | SK-OV-3 ovarian -89.1% | IGROV1 ovarian -70.8% | OVCAR-3 ovarian -46.6% | HS 578T breast -17.5% | NCI/ADR-RES ovarian -61% | T-47D breast -70.4% | MDA-MB-435 melanoma -70.2% | SW-620 colon -38.3% | MCF7 breast -84% | HCT-116 colon -90.4% | HCC-2998 colon -93.6% | KM12 colon -68.8% | MDA-MB-468 breast -89.9%

O=C(Cn1c(/C=C/c2cccc([N+](=O)[O-])c2)nc2ccccc2c1=O)Nc1ccccc1
inactive: RPMI-8226 leukemia 113% | OVCAR-8 ovarian 35.7% | OVCAR-5 ovarian 104% | OVCAR-4 ovarian 98% | SK-OV-3 ovarian 49.4% | IGROV1 ovarian 106% | OVCAR-3 ovarian 54.6% | HS 578T breast 87.2% | NCI/ADR-RES ovarian 65% | T-47D breast 82.6% | MDA-MB-435 melanoma 94.3% | SW-620 colon 91.2% | MCF7 breast 42.2% | HCT-116 colon 57.6% | HCC-2998 colon 120% | KM12 colon 74.6% | MDA-MB-468 breast 98.9%

CN1CCN(c2ccc3c(c2)nc(NNC(=O)c2ncccn2)c2cccn23)CC1
active: OVCAR-8 ovarian -4.43% | OVCAR-5 ovarian -62.9% | OVCAR-4 ovarian -41.7% | SK-OV-3 ovarian -13.2% | OVCAR-3 ovarian -22.8% | NCI/ADR-RES ovarian 4.15% | T-47D breast -22.3% | MDA-MB-435 melanoma -45.7% | SW-620 colon -6.01% | MCF7 breast -17.6% | HCT-116 colon 0.844% | HCC-2998 colon -87.7% | KM12 colon -14.2% | MDA-MB-468 breast -42.8%
inactive: RPMI-8226 leukemia 28.4% | IGROV1 ovarian 11.3% | HS 578T breast 26.5%

O=C1N/C(=N\c2nccs2)S/C1=C\C=C/c1ccccc1
inactive: RPMI-8226 leukemia 39.4% | OVCAR-8 ovarian 13.7% | OVCAR-5 ovarian 61.8% | OVCAR-4 ovarian 44.5% | SK-OV-3 ovarian 77.7% | IGROV1 ovarian 30.3% | OVCAR-3 ovarian 50.7% | HS 578T breast 85.2% | T-47D breast 32.7% | MDA-MB-435 melanoma 44.5% | SW-620 colon 41% | MCF7 breast 16.1% | HCT-116 colon 12.1% | HCC-2998 colon 75.7% | KM12 colon 38% | MDA-MB-468 breast 44.2%

COc1ccc(C2=NN(c3ccccc3)C(c3ccc(OCc4ccccc4)c(OC)c3)C2)cc1OC (stereo unspecified)
inactive: RPMI-8226 leukemia 120% | OVCAR-8 ovarian 92.6% | OVCAR-5 ovarian 102% | OVCAR-4 ovarian 113% | SK-OV-3 ovarian 98.1% | IGROV1 ovarian 102% | OVCAR-3 ovarian 109% | HS 578T breast 94.1% | NCI/ADR-RES ovarian 109% | T-47D breast 89.4% | MDA-MB-435 melanoma 105% | MCF7 breast 84.8% | HCT-116 colon 85.9% | HCC-2998 colon 117% | KM12 colon 91.8% | MDA-MB-468 breast 105%

COc1ccc(C(=O)/C=C/c2cc3c(cc2Br)OCO3)cc1S(N)(=O)=O
inactive: OVCAR-4 ovarian 28% | HS 578T breast 30.3% | NCI/ADR-RES ovarian 13.8% | MDA-MB-468 breast 23.8%
active: RPMI-8226 leukemia -13.6% | OVCAR-8 ovarian -21% | OVCAR-5 ovarian -7.93% | IGROV1 ovarian 3.7% | OVCAR-3 ovarian -57.5% | T-47D breast -34.1% | MDA-MB-435 melanoma 5.61% | SW-620 colon -42.7% | MCF7 breast -1.63% | HCT-116 colon -98% | HCC-2998 colon -53.8% | KM12 colon -57.9%

Nc1n[nH]c2cccc(C#Cc3cccc(NC(=O)c4cccc(Cl)c4)c3)c12
inactive: RPMI-8226 leukemia 29.9% | OVCAR-8 ovarian 21.4% | OVCAR-5 ovarian 53.2% | OVCAR-4 ovarian 39.9% | SK-OV-3 ovarian 15.7% | IGROV1 ovarian 21.6% | OVCAR-3 ovarian 43.3% | HS 578T breast 43.2% | MDA-MB-435 melanoma 22.7% | SW-620 colon 42.1% | MCF7 breast 15.9% | HCT-116 colon 12.3% | HCC-2998 colon 30.4% | KM12 colon 20.2% | MDA-MB-468 breast 46%
active: T-47D breast 7.26%
